Results filed as inconclusive are left out. Calls of active or inactive are those of the source. Calls follow the shape of the dose curve; as a rule, active = well fitted inhibition curve with a large enough effect; inconclusive = small, poorly fitted or top-dose-only effect; inactive = flat fitted curve, though single readings scatter.
Assays:
CRL-7250 = normal cell line; experiment: Cytotoxic Profiling of Annotated Libraries Using Quantitative High-Throughput Screening (AID 1296008); details: Five cell lines viability, CellTiter-Glo ATP luminescence, 48-72 h; max response: hits give low values
Procedure, shortened: (§1)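 Cytotoxicity was measured as CellTiter-Glo ATP luminescence, read after 10 min at room temperature. Compound treatment of the cells lasted 48 or 72 hr at 37 degrees Celsius in a qHTS format.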

HEK293 = experiment: as above; details: Five cell lines viability, CellTiter-Glo ATP luminescence, 48-72 h; max response: hits give low values
Procedure, shortened: as §1

HaCat [1] = experiment: as above; details: Five cell lines viability, CellTiter-Glo ATP luminescence, 48-72 h; max response: hits give low values
Procedure, shortened: as §1

KB-3-1 = experiment: as above; details: Five cell lines viability, CellTiter-Glo ATP luminescence, 48-72 h; max response: hits give low values
Procedure, shortened: as §1

NIH3T3 = experiment: as above; details: Five cell lines viability, CellTiter-Glo ATP luminescence, 48-72 h; max response: hits give low values
Procedure, shortened: as §1

HEK293T = experiment: qHTS assay to identify novel small-molecules to repurpose for Merkel cell carcinoma treatment (AID 1296009); details: MCC and control cell lines, CellTiter-Glo viability, 72 h; series mostly up to 44.8 µM
Procedure, shortened: (§2)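 Cell viability, measured as CellTiter-Glo luminescence, was normalized between DMSO and no-cell wells. The cells had been exposed to 8- or 11-point compound dilutions for 72 hr at 37 degree celsius.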

MCC-13 = experiment: as above; details: MCC and control cell lines, CellTiter-Glo viability, 72 h; series mostly up to 46 µM
Procedure, shortened: as §2

HACAT [2] = experiment: as above; details: MCC and control cell lines, CellTiter-Glo viability, 72 h; at 44.8 µM (top of the series) unless noted
Procedure, shortened: as §2
% is scaled to controls: 0 for no effect and ±100 for the full control effect; potency is read from the fitted curve at half-maximal effect.
Also: nearly all actives have a fitted effect of over 60% in size.

O=C1c2c(O)cccc2[C@@H]([C@@H]2O[C@H](CO)[C@@H](O)[C@H](O)[C@H]2O)c2cc(CO)cc(O)c21
inactive: max response (CRL-7250) -3.91% | outcome (HEK293) | max response (HaCat [1]) -8.19% | outcome (KB-3-1) | max response (NIH3T3) 4.49% | Potency (HEK293T) | Potency (MCC-13)

O=C(CN1C(=O)C2(CCCC2)NC[C@H]1c1cc(F)cc(F)c1)Nc1ccc2c(c1)C[C@@]1(C2)C(=O)Nc2ncccc21
inactive: outcome (CRL-7250) | outcome (HEK293) | max response (HaCat [1]) 3.79% | max response (KB-3-1) 2.38% | max response (NIH3T3) -4.62% | Potency (HEK293T) | Potency (MCC-13)

Nc1cccc2c1C(=O)N(C1CCC(=O)NC1=O)C2=O (stereo unspecified)
inactive: max response (CRL-7250) 1.13% | max response (HEK293) -10.8% | outcome (HaCat [1]) | max response (KB-3-1) -7.31% | max response (NIH3T3) -1.24% | outcome (HACAT [2]) | Potency (MCC-13)

NC(=O)c1cccc(-c2cccc(OC(=O)NC3CCCCC3)c2)c1
inactive: outcome (CRL-7250) | max response (HEK293) -9.31% | outcome (HaCat [1]) | max response (KB-3-1) 6.26% | outcome (NIH3T3) | outcome (HACAT [2]) | Potency (MCC-13)

CCN(C(=O)c1c(O)c2c(Cl)cccc2n(C)c1=O)c1ccccc1
inactive: outcome (HaCat [1]) | max response (KB-3-1) 3.28% | max response (NIH3T3) -5.88% | outcome (HACAT [2]) | Potency (MCC-13)
active: Potency (CRL-7250) 5.9 µM | Potency (HEK293) 4.18 µM

C[C@]12C=CC(=O)N[C@@H]1CC[C@H]1[C@H]3CC[C@@H](C(=O)Nc4cc(C(F)(F)F)ccc4C(F)(F)F)[C@@]3(C)CC[C@@H]12
inactive: max response (CRL-7250) -6.18% | max response (HEK293) -11% | outcome (HaCat [1]) | max response (KB-3-1) -3.32% | outcome (NIH3T3) | outcome (HACAT [2]) | Potency (MCC-13)

COc1ccc(CCC(=O)c2c(O)cc(O[C@@H]3O[C@H](CO)[C@@H](O)[C@H](O)[C@@H]3O[C@@H]3O[C@@H](C)[C@H](O)[C@@H](O)[C@@H]3O)cc2O)cc1O
inactive: max response (CRL-7250) -4.09% | max response (HEK293) -11.6% | outcome (HaCat [1]) | max response (KB-3-1) -1.61% | outcome (NIH3T3) | outcome (HACAT [2]) | Potency (MCC-13)

CC[C@H]1OC(=O)[C@H](C)[C@@H](O[C@H]2C[C@@](C)(OC)[C@@H](O)[C@H](C)O2)[C@H](C)[C@@H](O[C@@H]2O[C@@H](C)C[C@H](N(C)C)[C@@H]2O)[C@](C)(O)C[C@@H](C)C(=O)[C@H](C)[C@@H](O)[C@]1(C)O
inactive: max response (CRL-7250) 0.799% | max response (HEK293) -7.85% | outcome (HaCat [1]) | max response (KB-3-1) 5.08% | outcome (NIH3T3) | outcome (HACAT [2]) | Potency (MCC-13)

O=C1NC(=O)[C@@H](c2cn3c4c(cccc24)CCC3)[C@H]1c1c[nH]c2ccccc12
inactive: outcome (HaCat [1]) | outcome (HACAT [2])
active: Potency (CRL-7250) 13.2 µM | Potency (HEK293) 0.662 µM | Potency (KB-3-1) 0.833 µM | Potency (NIH3T3) 2.09 µM | Potency (MCC-13) 3.32 µM

Oc1cc2c(cc1O)C1c3ccc(O)c(O)c3OCC1(O)C2 (stereo unspecified)
inactive: max response (CRL-7250) 1.81% | max response (HEK293) 1.47% | outcome (HaCat [1]) | max response (KB-3-1) 7.88% | outcome (NIH3T3) | outcome (HACAT [2]) | Potency (MCC-13)

CCN1CCN(C(=O)N[C@H](C(=O)N[C@@H]2C(=O)N3C(C(=O)O)=C(CSc4nnnn4C)CS[C@@H]23)c2ccc(O)cc2)C(=O)C1=O
inactive: max response (CRL-7250) 2.05% | outcome (HEK293) | max response (HaCat [1]) 2.66% | outcome (KB-3-1) | max response (NIH3T3) 3.36% | outcome (HEK293T) inactive [at 9.27 µM] | activity change, negative = cytotoxicity (MCC-13) 4.78% [at 9.22 µM]

O=C(O)CCCCC(CCSCc1ccccc1)SCc1ccccc1 (stereo unspecified)
inactive: max response (CRL-7250) 0.756% | max response (HEK293) -0.529% | outcome (HaCat [1]) | outcome (KB-3-1) | max response (NIH3T3) 2.24% | outcome (HACAT [2]) | Potency (MCC-13)

Nc1ccn(C[C@@H](CO)OCP(=O)(O)O)c(=O)n1
inactive: max response (CRL-7250) 3.98% | max response (HEK293) -0.164% | outcome (HaCat [1]) | outcome (KB-3-1) | max response (NIH3T3) 0.667% | outcome (HACAT [2]) inactive [at 17.4 µM] | Potency (MCC-13)

CC(=O)O[C@H]1C[C@@H]2CC[C@H]3[C@H]4C[C@H]([N+]5(C)CCCCC5)[C@@H](OC(C)=O)[C@@]4(C)CC[C@@H]3[C@@]2(C)C[C@H]1[N+]1(C)CCCCC1
inactive: max response (CRL-7250) 0.398% | max response (HEK293) 0.173% | outcome (HaCat [1]) | outcome (KB-3-1) | max response (NIH3T3) -1.21% | outcome (HACAT [2]) | Potency (MCC-13)

O=C(NNC(=O)c1ccc(CNS(=O)(=O)c2ccc(F)c(Cl)c2)cc1)c1ccccc1
inactive: outcome (CRL-7250) | max response (HEK293) 4.45% | outcome (HaCat [1]) | max response (KB-3-1) 0.725% | outcome (NIH3T3) | outcome (HACAT [2]) | Potency (MCC-13)

NC1=N[C@H]2[C@H](CS[C@H]2CCCCC(=O)O)N1
inactive: outcome (CRL-7250) | max response (HEK293) -4.7% | outcome (HaCat [1]) | outcome (KB-3-1) | max response (NIH3T3) -0.4% | outcome (HACAT [2]) inactive [at 17.4 µM] | Potency (MCC-13)

OC[C@@H](O)[C@@H](O)[C@H](O)[C@@H](O)CO
inactive: max response (CRL-7250) 0.947% | max response (HEK293) 2.06% | outcome (HaCat [1]) | outcome (KB-3-1) | max response (NIH3T3) -2.12% | outcome (HACAT [2]) | Potency (MCC-13)

CC(=O)N[C@@H]1[C@H](O[C@@H]2c3ccc(c(Cl)c3)Oc3cc4cc(c3O[C@H]3O[C@H](CO)[C@@H](O)[C@H](O)[C@H]3NC(=O)CCCCCCCC(C)C)Oc3ccc(cc3Cl)C[C@H]3NC(=O)[C@H](N)c5ccc(O)c(c5)Oc5cc(O)cc(c5)[C@H](NC3=O)C(=O)N[C@H]4C(=O)N[C@H]3C(=O)N[C@@H]2C(=O)N[C@@H](C(=O)O)c2cc(O)cc(O[C@H]4O[C@H](CO)[C@@H](O)[C@H](O)[C@H]4O)c2-c2cc3ccc2O)O[C@H](CO)[C@@H](O)[C@@H]1O
inactive: outcome (CRL-7250) | outcome (HEK293) | max response (HaCat [1]) 2.16% | outcome (KB-3-1) | max response (NIH3T3) 4.41% | Potency (HEK293T) | Potency (MCC-13)
